Shown are actives, neighbours in structure and some others; about 27% of the full set was active somewhere.
CYP2C19 inhib: inhibitors of human CYP2C19 | P33261 | CYP2C19 Supersomes, luciferin-H EGE luminescence, 30 min | inhibition, % at 5 µM | 21% of 96,000 active;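 active = CYP2C19 inhibition above a set limit at 5 µM in the primary screen, cut at about 50% in these data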
EphB4 antag: EphB4-ephrin-B2 interaction antagonism; 0.15% of 97,000 active; AID 720; EphB4 LBD / TNYL-RAW-Alexa532 peptide, fluorescence polarization; inhibition, % at 7 µM;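 active = inhibition above the screen-wide mean inhibition plus 3 SD, cut at about 15% in these data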
CYP2C9 act: increases human cytochrome P450 2C9 activity | P11712 | recombinant CYP2C9, luciferin-H conversion, luminescence; hits give high values; factor 1 = untreated enzyme, 0 = blocked | activation factor at 5 µM | 1.4% of 96,000 active | AID 1024;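 active = activation factor of 2 or more for CYP2C9 at a 5 µM dose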
Target sequence (P11712 whole entry, looked up): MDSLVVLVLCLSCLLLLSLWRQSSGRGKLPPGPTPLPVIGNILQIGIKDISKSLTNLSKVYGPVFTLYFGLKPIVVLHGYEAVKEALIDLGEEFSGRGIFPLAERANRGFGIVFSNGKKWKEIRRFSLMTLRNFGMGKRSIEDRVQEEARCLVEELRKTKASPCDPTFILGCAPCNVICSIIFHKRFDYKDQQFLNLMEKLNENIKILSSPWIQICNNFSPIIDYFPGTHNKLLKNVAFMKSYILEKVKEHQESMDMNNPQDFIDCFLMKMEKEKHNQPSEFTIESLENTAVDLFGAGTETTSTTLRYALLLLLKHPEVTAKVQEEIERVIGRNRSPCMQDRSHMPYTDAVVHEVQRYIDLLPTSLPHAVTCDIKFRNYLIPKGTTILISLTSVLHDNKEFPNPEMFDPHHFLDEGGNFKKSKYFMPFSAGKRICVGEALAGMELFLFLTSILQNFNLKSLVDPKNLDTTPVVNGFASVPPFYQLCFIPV
CYP2C19 act: activators of human cytochrome P450 2C19; P33261; AID 1025; 96,000 tested, under 10 active; activation factor at 5 µM; recombinant CYP2C19, luciferin-H EGE luminescence; hits give high values; 0 = fully inhibited enzyme, 1 = untreated enzyme;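 active = activation factor of at least 2 at 5 µM in the primary screen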
CYP2C9 inhib: blocks human cytochrome P450 2C9; P11712; CYP2C9 Supersomes, luciferin-H conversion, luminescence; inhibition, % at 5 µM; 20% of 96,000 active; AID 777;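 active = blocking of liver enzyme CYP2C9 beyond about 50% at 5 µM, limit read from the data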
Large screens that a line does not name were inactive.

Cc1cc2c(c(SCC(=O)N(C)c3ccccc3)n1)C(=O)OC2	CYP2C19 inhib 63.2
CCOc1ccc2cc(C#N)c(SCC(=O)N3CCOCC3)nc2c1	none
COc1ccc(-c2nc3ccccc3c(=O)n2CCCN2CCOCC2)cc1	CYP2C19 inhib 90.2
CC(=O)N1CCN(C(=O)CCc2c[nH]c3ccccc23)CC1	none
CN(C)CCOCCP(=O)(c1ccccc1)c1ccccc1	none
COc1ccc(NCC(=O)Nc2ccc(Cl)cc2C)c(OC)c1	CYP2C19 inhib 93.1, CYP2C9 inhib 99.4
COc1ccc(-c2noc(CSc3nnc(-c4ccccc4)n3C)n2)cc1	CYP2C19 inhib 84, CYP2C9 inhib 66
Cc1cccc2c(=O)cc(C)n(CC(=O)N3CCCCC3)c12	CYP2C19 inhib 87.9
CCCCOC(=O)c1ccc(NC(=O)CSCc2n[nH]c(=O)[nH]2)cc1	none
COc1ccc(-c2cc3ccccc3n2CC(O)Cn2nc(C)cc2C)cc1 (stereo unspecified)	CYP2C19 inhib 98.6, CYP2C9 inhib 99.5 (no result: EphB4 antag)
NC(=O)c1ccc(-c2ccc(Br)cc2)o1	CYP2C19 inhib 51
Cc1ccc2cc3c(NC(=O)C(C)C)nn(C)c3nc2c1	CYP2C9 inhib 70
COc1ccc(C(=O)c2oc3ccccc3c2NC(C)=O)cc1	none
O=C(c1ccccc1)N1CCN(CC#CC2(O)CCCCC2)CC1	none
O=C(CN1C(=O)NC2(CCCC2)C1=O)Nc1ccccc1F	CYP2C9 act 2.3
CC(=O)C1=C(O)C=C(c2ccco2)CC1c1ccco1 (stereo unspecified)	CYP2C19 inhib 50.3, CYP2C9 inhib 50.9
CCOC(=O)N1CCN(S(=O)(=O)c2cc(Br)cc3c2N(C(C)=O)C(C)C3)CC1 (stereo unspecified)	CYP2C19 inhib 64.0 (no result: EphB4 antag)
COc1ccc(-c2nc(C#N)c(NC(C)C)o2)cc1	CYP2C19 inhib 86
Cc1ccc(C)n1-c1cccc(C(=O)O)c1	none (no result: EphB4 antag)
O=C(COC(=O)c1ccc(Br)o1)NCCCc1ccccc1	CYP2C9 inhib 71
CCNC(=O)NC(=O)CSc1ccc(NC(C)=O)cc1	none
C=CCn1c(Cc2c[nH]c3ccccc23)nnc1SCC(=O)NCc1ccccc1	none
COc1ccc(NC(=O)CCN2CCCCCC2)cc1	none (no result: CYP2C19 inhib, CYP2C9 act, CYP2C19 act, CYP2C9 inhib)
CN(c1ccccc1C(=O)N1CCOCC1)S(C)(=O)=O	none
NS(=O)(=O)c1ccc(CCNC(=O)c2ccc(S(=O)(=O)N3CCCCC3)cc2)cc1	CYP2C9 inhib 61
Cc1cc(C(=O)N/N=C/c2cccc([N+](=O)[O-])c2)c(C)o1	none
COc1ccc2nc(C)cc(N3CCOCC3)c2c1	none
O=C(c1ccc(Br)o1)N1CCN(c2ccc3nnc(-c4ccccc4)n3n2)CC1	CYP2C19 inhib 79, CYP2C9 inhib 88
O=C(Cn1cnc2c(nnn2Cc2ccccc2)c1=O)NCc1ccco1	none (no result: EphB4 antag)
COc1ccc(C2OC(=O)CC2C(=O)NC2CCCC(C)C2C)cc1OC (stereo unspecified)	none
Oc1ccccc1-c1cc(-c2ccccc2Cl)[nH]n1	none
O=C(NCCCN1CCOCC1)[C@@H]1CSC2c3ccccc3C(=O)N21 (stereo partly specified)	none
O=C(NCc1ccco1)C1CCC(N2C(=O)c3ccccc3C2=O)CC1 (stereo unspecified)	none
COCC(C)n1c(C)cc(C(=O)Cn2c(=O)oc3ccccc32)c1C (stereo unspecified)	none
C=CCSc1nnc(-c2ccc(Cl)cc2Cl)o1	CYP2C19 inhib 84
COc1ccc(NCc2nnc(SCC(=O)c3ccc(OC)cc3)o2)cc1	CYP2C9 act 2
O=C1c2ccccc2C(=O)N1Cc1ccc2c(c1)OCO2	CYP2C19 inhib 54
COc1ccccc1-n1c(CNC(=O)c2ccco2)nnc1SCC(=O)Nc1cc(C)ccc1C	CYP2C9 act 2
O=C(Cc1cccs1)Nc1ccc(-c2nnc(-c3ccccc3)o2)cc1	none (no result: CYP2C19 inhib, CYP2C9 act, CYP2C19 act, CYP2C9 inhib)
COCc1[nH]nc2c1C(c1ccccc1Cl)C(C#N)=C(N)O2 (stereo unspecified)	none
Cc1c(O)cc2n(c1=O)-c1ccccc1C2(C)C	EphB4 antag 16.3 (no result: CYP2C19 inhib, CYP2C9 act, CYP2C19 act, CYP2C9 inhib)
O=C(Nc1ccc(Br)cc1)c1cccnc1N1CCCCC1	CYP2C9 inhib 85.5
CC12CCC3(CO)COC(c4ccccc4O1)C2C3 (stereo unspecified)	none (no result: EphB4 antag)
Cn1c(=O)n(Cc2ccccc2)c(=O)c2c1nc1n2CCCN1CCc1ccccc1	CYP2C19 inhib 58
COc1ccc(NCc2nnc(SCC(=O)Nc3cccc(C)c3)o2)cc1	CYP2C19 inhib 72, CYP2C9 inhib 59
CCOC(=O)c1ccc(NC(=O)N2CC(C)OC(C)C2)cc1 (stereo unspecified)	none
COc1ccc2c(CC(=O)N(C)CC3COc4ccccc4O3)coc2c1 (stereo unspecified)	CYP2C19 inhib 99, CYP2C9 inhib 88
COc1ccc(-c2nc3c(n2O)CCC/C3=N\O)cc1	none
COc1ccccc1N1CCN(CCCNC(=O)Nc2ccccc2)CC1	none (no result: CYP2C19 inhib, CYP2C9 act, CYP2C19 act, CYP2C9 inhib)
C=CCN(C(=O)CNC(=O)c1ccco1)C(C(=O)NC1CCCCC1)c1ccccc1 (stereo unspecified)	CYP2C19 inhib 83, CYP2C9 inhib 70
CSc1nncn1/N=C/c1ccccc1F	CYP2C9 inhib 58
O=C(Nc1ccc2c(c1)OCO2)C1CCCN1C(=O)Nc1cccc(F)c1 (stereo unspecified)	CYP2C19 inhib 93 (no result: EphB4 antag)
O=C(CSc1ncn[nH]1)NCc1ccccc1	none
Cc1nnc(SCC(=O)N(C)Cc2ccccc2)[nH]c1=O	none
COCCCNC(=O)c1ccc(-n2nc(C(F)(F)F)cc2-c2cccs2)cc1	CYP2C19 inhib 53, CYP2C9 inhib 50
CCOC(=O)c1nc(Nc2ccc(C(=O)O)cc2)c2ccccc2n1	none
O=C(OC1CCOC1=O)c1cc(-c2ccc(Br)cc2)nc2ccccc12 (stereo unspecified)	CYP2C9 inhib 52
COC(=O)c1c(NC(=O)CSc2nnc(-c3cccnc3)n2Cc2ccco2)sc(C)c1C	CYP2C19 inhib 84, CYP2C9 inhib 85
CCOC(=O)c1nnc(-c2cccs2)nc1Oc1ccc(Cl)cc1	none
COC(=O)c1c(NC(=O)CSc2nnc(-c3ccco3)n2C)sc(C)c1C	none (no result: CYP2C19 inhib, CYP2C9 act, CYP2C19 act, CYP2C9 inhib)
C/C(=C\C(=O)c1ccc(C)o1)Nc1ccc(C(=O)O)cc1C	none
CCOc1ccc(Cc2nc(-c3nonc3N)no2)cc1OCC	CYP2C19 inhib 50.0 (no result: EphB4 antag)
COc1ccc2c(c1)c(C(=O)CN1CCN(C(=O)c3ccco3)CC1)c(C)n2C	CYP2C19 inhib 57.1
CCCC(=O)Nc1ccc(S(=O)(=O)N2CCCC2)cc1	none
COc1ccc(-n2nnnc2-c2cccc(OC)c2)cc1	CYP2C19 inhib 99, CYP2C9 inhib 85
Cc1ccc(S(=O)(=O)c2n[nH]n3c2nc(=O)c2ccccc23)cc1	CYP2C9 inhib 93.5
O=C(COC(=O)c1ccc(S(=O)(=O)N2CCCC2)cc1)NCc1ccccc1	CYP2C9 inhib 56

Assay outcomes: PubChem, several laboratories
